Consider 69 compounds from PubChem BioAssay AID1159577 (Broad Institute, 2015).

About 240 (18%) of roughly 1,300 compounds were called active. About 8% were inconclusive and are not listed. No rule for the calls is given here. Not all results are given here. Measured potencies and affinities stand elsewhere.

The nature of this test: toxicity to human hepatoma HepG2 cells – cell-based, cherry-picked samples, cytotoxicity control, dose response (AID 1159577). The conditions noted are these: HepG2 cytotoxicity counterscreen, plate reader; series mostly up to 19.5 µM. (The purpose of a counterscreen is to sort out artefacts and off-target activity.)
As to `O=C(C1CC1)N1C[C@@H]2N[C@H](C1)C2c1ccc(-c2cccc(F)c2)cc1` (some centres undefined), the result was inactive.
To `N#Cc1cccc(-c2ccc(C3[C@@H]4CN(C(=O)C5CCC5)C[C@H]3N4)cc2)c1` (some centres undefined) belongs “inactive”.
Next, `C[C@@H]1CN([C@@H](C)CO)C(=O)c2c(c3ccccc3n2C)-c2ccccc2CO[C@@H]1CN(C)C(=O)Nc1cccc(Cl)c1Cl`: “inactive”.
`C[C@H]1CN([C@@H](C)CO)C(=O)CCCn2nncc2CO[C@@H]1CN(C)C(=O)Nc1ccc(N2CCCCC2)cc1`: the outcome was inactive.
To `OC[C@H]1CC[C@@H]2O[C@H](CCc3ccc(-c4ccc(F)cc4)cc3)[C@H](n3cc(C4CC4)nn3)C[C@@H]2O1` belongs “inactive”.
Next, `OC[C@@H]1CC[C@@H]2O[C@H](CCc3ccc(-c4ccccc4)cc3)[C@H](n3cc(-c4ccccc4)nn3)C[C@@H]2O1`: “inactive”; `O=C(C[C@@H]1CC[C@@H]2[C@H](COC[C@@H](O)CN2S(=O)(=O)c2ccccc2)O1)NCc1ccc(-c2ccccc2)cc1`: “inactive”; `N#Cc1cccc(-c2ccc(C3[C@@H]4CN(C(=O)C5CC5)C[C@H]3N4)cc2)c1` (some centres undefined): “inactive”.
To `COc1cccc(CN2C[C@@H]3N[C@H](C2)C3c2ccc(-c3ccncc3)cc2)c1` (some centres undefined) belongs “inactive”.
For `COc1ccc(NC(=O)Nc2cccc3c2O[C@H](CN(C)C(=O)Nc2cccc4ccccc24)[C@H](C)CN([C@@H](C)CO)C3=O)cc1`, the compound was classed as inactive.
To `CC(C)NC(=O)N1[C@@H](CO)[C@@H](c2ccccc2)C12CN(Cc1ccc(F)cc1)C2` belongs “inactive”.
Next, `CO[C@@H]1CN(C)C(=O)c2cc(NC(=O)Cc3ccccc3)ccc2OC[C@H](C)N(C(=O)c2ccccc2F)C[C@@H]1C`: “inactive”; `CCCC(=O)N1CC2(C1)CN(Cc1ccc(Cl)cc1)[C@H](CO)c1[nH]c3cc(OC)ccc3c12`: “inactive”; `COc1ccc(C#Cc2cccc(-c3nc(C(=O)N[C@@H]4CCN(Cc5ccccc5)C4)cc4c3[C@@H](CCO)N(S(=O)C(C)(C)C)C4)c2)cc1OC` (some centres undefined): “inactive”.
For `C[C@H](CO)N1C[C@H](C)[C@H](CN(C)S(=O)(=O)c2ccccc2F)OCc2ccccc2-c2c(n(C)c3ccccc23)C1=O`, the compound was called inactive.
To `COc1cccc(-c2ccc([C@@H]3[C@H](CO)N4CCCCN(C(=O)c5ccc(F)cc5)C[C@@H]34)cc2)c1` belongs “inactive”; to `COc1ccc2c3c([nH]c2c1)[C@@H](CO)N(Cc1ccccc1F)CC31CN(C(=O)C2CCCC2)C1`, “inactive”; to `COc1ccc(NC(=O)N(C)C[C@H]2OCc3ccccc3-c3c(n(C)c4ccccc34)C(=O)N([C@H](C)CO)C[C@@H]2C)c(OC)c1`, “inactive”.
Next, `CC(C)c1cn([C@H]2C[C@@H]3O[C@H](CO)CC[C@@H]3O[C@@H]2CCc2ccc(C#CC3(O)CCCC3)cc2)nn1`: “inactive”; `COCC(=O)Nc1ccc2c(c1)OC[C@@H](C)N(C(=O)NC(C)C)C[C@@H](C)[C@@H](OC)CN(C)C2=O`: “inactive”; `N#C[C@@H]1[C@@H](c2ccccc2-c2ccccc2F)[C@@H](CO)N1C(=O)C1CCOCC1`: “inactive”.
To `COc1ccc(-c2ccc3c(c2)[C@@H]2[C@@H](CCN2Cc2ccncc2)[C@@H](CO)N3)cc1` belongs “inactive”; to `CO[C@@H]1CN(C)C(=O)c2ccc(NC(=O)Nc3ccc(F)cc3)cc2OC[C@@H](C)N(C(=O)c2ccc(F)cc2)C[C@H]1C`, “inactive”.
For the compound `CC(C)CC#Cc1ccc([C@H]2[C@@H](CO)N3C(=O)CN(C(=O)Cc4ccccc4)C[C@H]23)cc1`, the compound was called inactive.
As to `C[C@H](CO)N1C[C@H](C)[C@@H](CN(C)C(=O)Nc2ccc(-c3ccccc3)cc2)OCc2ccccc2-c2c(n(C)c3ccccc23)C1=O`, the call was inactive.
On to `COc1ccc2c3c([nH]c2c1)[C@H](CO)N(Cc1ccccc1Cl)CC31CCN(C(C)=O)CC1`, for which the compound was called inactive.
Next, `C[C@@H]1CN([C@H](C)CO)C(=O)c2cc(C#Cc3ccccc3F)cnc2O[C@H]1CN(C)C(=O)c1ccc2c(c1)OCO2`: “inactive”; `COc1ccc(-c2ccccc2[C@H]2[C@@H](C#N)N(C(=O)C3CCCC3)[C@H]2CO)cc1`: “inactive”.
To `CN1c2ccc(C3=CCCCC3)cc2[C@H]2[C@H](CCN2C(=O)C2CC2)[C@@H]1CO` belongs “inactive”; to `COC(=O)c1ccc(CN2CC(=O)N3[C@H](CO)[C@@H](c4ccc(-c5ccccc5F)cc4)[C@H]3C2)cc1`, “inactive”; to `CC(C)NC(=O)N1CCCCN2[C@H](CO)[C@@H](c3ccc(C#C[C@H](C)O)cc3)[C@@H]2C1`, “inactive”.
For the compound `CCC(=O)N1CCC2(CC1)CN(C(=O)Nc1ccc(F)cc1)[C@@H](CO)c1c2c2ccc(OC)cc2n1C`, the call was inactive.
Next, `C[C@H]1CN([C@@H](C)CO)C(=O)c2cc(NC(=O)Cc3cn(C)c4ccccc34)ccc2O[C@H]1CN(C)S(=O)(=O)c1cccs1`: “inactive”; `C[C@@H]1CN([C@H](C)CO)S(=O)(=O)c2ccc(-c3ccncc3)cc2O[C@@H]1CN(C)Cc1ccc(Oc2ccccc2)cc1`: “inactive”.
Turning to `C[C@@H]1CN([C@H](C)CO)C(=O)c2cccc(NC(=O)Nc3cccc4ccccc34)c2O[C@@H]1CN(C)C(=O)Nc1ccc(F)cc1`, the compound was classed as inactive.
To `C/C=C/c1ccc2c(c1)[C@H]1[C@H](CCN1C(=O)c1cccc(F)c1)[C@H](CO)N2` belongs “inactive”.
`C[C@@H](NC(=O)C[C@H]1C[C@@H]2c3cc(NS(=O)(=O)c4ccc(F)cc4)ccc3O[C@@H]2[C@H](CO)O1)c1ccccc1`: the outcome was inactive.
Next, `O=C(O)C[C@@H]1C[C@@H]2c3cc(NS(=O)(=O)c4ccccc4)ccc3O[C@@H]2[C@H](CO)O1`: “inactive”; `CCS(=O)(=O)N1CCC2(CC1)CN(Cc1ccc3c(c1)OCO3)[C@@H](CO)c1[nH]c3cc(OC)ccc3c12`: “inactive”.
Next, `CCCNC(=O)N1[C@H](C#N)[C@H](c2ccc(C#Cc3cccc(F)c3)cc2)[C@H]1CO`: “inactive”.
To `N#Cc1cccc(-c2ccc3c(c2)[C@@H]2[C@@H](CCN2Cc2cncnc2)[C@H](CO)N3)c1` belongs “inactive”; to `N#Cc1cccc(-c2ccc3c(c2)[C@H]2[C@H](CCN2Cc2ccncc2)[C@@H](CO)N3)c1`, “inactive”; to `O=C(C1CCCC1)N1CC[C@@H]2[C@H]1c1cc(-c3cccc(F)c3)ccc1N[C@@H]2CO`, “inactive”.
With `O=C(Cc1ccncc1)N1CC[C@@H]2[C@@H](CO)Nc3ccc(-c4cccc(F)c4)cc3[C@@H]21`, the outcome was inactive.
For `COc1ccc(S(=O)(=O)N(C)C[C@H]2Oc3c(NC(=O)Nc4ccc5c(c4)OCO5)cccc3C(=O)N([C@@H](C)CO)C[C@H]2C)cc1`, the call was inactive.
Next, `CCc1nc(N2[C@H](C#N)[C@H](c3ccccc3-c3ccccc3F)[C@H]2CO)sc1C`: “inactive”; `COc1ccc(CN2CC3(CN(C(=O)Cc4ccccc4)C3)c3c([nH]c4cc(OC)ccc34)[C@H]2CO)cc1`: “inactive”.
To `CO[C@H]1CN(C)C(=O)c2ccc(NC(=O)Nc3cc(F)ccc3F)cc2OC[C@@H](C)N(C)C[C@H]1C` belongs “inactive”.
To `COc1ccc2c3c(n(C)c2c1)[C@H](CO)N(C(=O)CC1CC1)CC31CCN(Cc2nccs2)CC1` belongs “inactive”; to `Cc1ccccc1S(=O)(=O)N1[C@H](C#N)[C@H](c2ccc(C#CC3CCCC3)cc2)[C@@H]1CO`, “inactive”; to `CN1c2ccc(C#Cc3cccnc3)cc2[C@@H]2[C@@H](CCN2S(=O)(=O)c2ccccc2F)[C@@H]1CO`, “inactive”.
`Cc1ccc(S(=O)(=O)N(C)C[C@H]2OCc3ccccc3-c3c(n(C)c4ccccc34)C(=O)N([C@@H](C)CO)C[C@@H]2C)cc1`: the compound was called inactive.
Next, `O=S(=O)(c1ccc(F)cc1)N1C[C@@H]2N[C@H](C1)C2c1ccc(-c2ccc(F)cc2)cc1` (some centres undefined): “inactive”; `Cn1cnc(S(=O)(=O)N2C[C@@H]3N[C@H](C2)C3c2ccc(-c3ccccc3F)cc2)c1` (some centres undefined): “inactive”; `Cc1ccc(S(=O)(=O)N2C[C@@H]3N[C@H](C2)C3c2ccc(-c3ccncc3)cc2)cc1` (some centres undefined): “inactive”.
As to `N#Cc1ccc(-c2ccc(C3[C@@H]4CN(S(=O)(=O)c5ccc(F)cc5)C[C@H]3N4)cc2)cc1` (some centres undefined), the result was inactive.
Regarding `O=S(=O)(c1ccc(-c2ccccc2)cc1)N1C[C@@H]2N[C@H](C1)[C@@H]2c1ccc(-c2cccnc2)cc1`, the result was inactive.
To `Cc1ccc(-c2ccc(C3[C@@H]4CN(S(=O)(=O)c5ccccc5)C[C@H]3N4)cc2)cc1` (some centres undefined) belongs “inactive”; to `COc1cccc(-c2ccc3c(c2)[C@H]2[C@H](CCN2C(=O)C2CCCC2)[C@H](CO)N3)c1`, “inactive”.
To `COc1ccc2c3c(n(C)c2c1)[C@@H](CO)N(C(=O)c1ccc(F)cc1)CC31CCN(C(=O)Nc2ccc(F)cc2)CC1` belongs “inactive”; to `COc1ccc(NC(=O)N(C)C[C@@H]2Oc3cc(-c4ccc(C)cc4)ccc3S(=O)(=O)N([C@@H](C)CO)C[C@@H]2C)cc1`, “inactive”.
`COc1ccc(C#Cc2ccc3c(c2)[C@H]2[C@H](CCN2C(=O)C2CCC2)[C@H](CO)N3)cc1`: the result was inactive.
Next, `OC[C@@H]1CC[C@@H]2O[C@H](CCc3ccc(C#CCc4ccccc4)cc3)[C@H](n3cc(-c4ccccc4)nn3)C[C@@H]2O1`: “inactive”; `C[C@@H]1CN([C@H](C)CO)C(=O)c2cccc(NC(=O)Nc3cccc4ccccc34)c2O[C@H]1CN(C)C(=O)NC1CCCCC1`: “inactive”.
In the case of `CCCNC(=O)N1CC(=O)N2[C@@H](CO)[C@@H](c3ccc(C#Cc4cccc(OC)c4)cc3)[C@@H]2C1`, the compound was classed as inactive.
Next, `COc1cccc(S(=O)(=O)N(C)C[C@@H]2Oc3ncc(C#Cc4ccc(OC)c(OC)c4)cc3C(=O)N([C@H](C)CO)C[C@@H]2C)c1`: “inactive”.
To `COc1ccc(NC(=O)N(C)C[C@H]2OCc3ccccc3-c3c(n(C)c4ccccc34)C(=O)N([C@@H](C)CO)C[C@H]2C)c(OC)c1` belongs “inactive”; to `C[C@@H]1CN([C@@H](C)CO)C(=O)c2cccc(NC(=O)C3CC3)c2O[C@@H]1CN(C)C(=O)Nc1ccc(C(F)(F)F)cc1`, “inactive”; to `COc1cccc(NC(=O)N2[C@H](CO)[C@@H](c3ccccc3)[C@H]2CNCC(C)C)c1`, “inactive”.
